Consider ten compounds from PubChem BioAssay (NCI).

What all share (experiment): NCI-60 one-dose screen, 48 h (100 = growth as untreated, 0 = no growth, -100 = all killed)
For one test, the system named is HOP-92 NSCLC. To be noted: 10 µM unless noted.
The test system of a further test is NCI-H522 lung. To be noted: 10 µM unless noted.
A further test deals with COLO 205 colon. To be noted: 10 µM.
The subject of the next test is MALME-3M melanoma. Particulars: 10 µM unless noted.
The next test relates to HCT-15 colon. To be noted: 10 µM.
The subject of a further test is SNB-19 CNS. To be noted: 10 µM unless noted.
The next test has as its system SK-MEL-5 melanoma. Particulars: 10 µM unless noted.
In another test the test system is LOX IMVI melanoma. Particulars: 10 µM unless noted.
The test system of a further test is EKVX NSCLC. To be noted: 10 µM unless noted.
The test system of a further test is SN12C renal. To be noted: 10 µM unless noted.
A further test has as its system MOLT-4 leukemia. To be noted: 10 µM.
The next test has as its system RPMI-8226 leukemia. To be noted: 10 µM unless noted.
A further test deals with OVCAR-8 ovarian. To be noted: 10 µM unless noted.
Another test concerns IGROV1 ovarian. Particulars: 10 µM.
In a further test the test system is MDA-MB-435 melanoma. To be noted: 10 µM unless noted.
The test system of the next test is HCC-2998 colon. Particulars: 10 µM unless noted.
The next test has as its system CCRF-CEM leukemia. To be noted: 10 µM unless noted.
The subject of the next test is SR leukemia. To be noted: 10 µM.
Another test deals with TK-10 renal. Particulars: 10 µM unless noted.

About 83,000 compounds went through this panel and 20% of them were active in at least one assay; those are over-represented in the sample as a whole.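 Assay: single dose, 48 h. Readout: percent growth (0 = no net growth; negative = cell death). Active: <10.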 Unmarked numbers belong to inactive results. Active and inactive are the calls of the source.

For the compound `COc1ccccc1N1CCN(CCc2c[nH]c3cc4c(cc23)OCO4)CC1`, the growth was -8.6% (active) in the test with HOP-92 NSCLC; 72% in the test on NCI-H522 lung; 74.7% in the test on COLO 205 colon; 92% with MALME-3M melanoma; 68% in the test with HCT-15 colon; 79.6% in the test on SNB-19 CNS. Also, the growth in the test on SK-MEL-5 melanoma is 74.8%; with LOX IMVI melanoma, 60.4%; in the test with EKVX NSCLC it was 77.7%; in the test on SN12C renal it was 68.4%; with MOLT-4 leukemia, 84.7%; with RPMI-8226 leukemia, 47.1%. Besides, the growth is 88.4% in the test with OVCAR-8 ovarian, -33.9% (active) with IGROV1 ovarian, 78% in the test with MDA-MB-435 melanoma and 92.6% in the test with HCC-2998 colon.
Consider `COc1cc(N(CCCl)CCCl)ccc1C=Nc1ccccc1C(=O)O`, for which the growth in the test with HOP-92 NSCLC was 97.8%; in the test on NCI-H522 lung, 32.8%; in the test on HCT-15 colon it was 97.7%; in the test on SNB-19 CNS it was 97.2%; with SK-MEL-5 melanoma, 97.4%; in the test on LOX IMVI melanoma, 101%. The growth in the test on SN12C renal was 99.2%; with CCRF-CEM leukemia it was 97.5%; with MOLT-4 leukemia, 97.2%; in the test with SR leukemia, 84.1%; with RPMI-8226 leukemia, 97.2%; with OVCAR-8 ovarian it was 92.9%. Further, the growth in the test with IGROV1 ovarian was 84.1%; in the test with MDA-MB-435 melanoma, 102%; in the test with HCC-2998 colon, 88.2%.
In the case of `O=[N+]([O-])c1ccc(/C=C/C=C/c2ccc(S(=O)(=O)F)cc2)c(Cl)c1`, the growth in the test on HOP-92 NSCLC is 86.1%; in the test with NCI-H522 lung, 83.8%; in the test with MALME-3M melanoma it was 102%; in the test on HCT-15 colon, 98%; in the test on SK-MEL-5 melanoma it was 97.9%; in the test on SN12C renal, 96.7%. Besides, the growth with TK-10 renal was 108%; in the test with CCRF-CEM leukemia, 85.8%; with MOLT-4 leukemia, 84.1%; in the test on RPMI-8226 leukemia, 93.4%; in the test on OVCAR-8 ovarian, 99%; with IGROV1 ovarian, 104%. Besides, the growth with MDA-MB-435 melanoma was 92.9%.
For the compound `O=C1NC(=O)C(=Cc2cn(Cc3ccccc3)c3ccccc23)C(=O)N1`, the growth was 79.3% in the test with HOP-92 NSCLC; 102% with NCI-H522 lung; 18.3% in the test with COLO 205 colon; 109% with MALME-3M melanoma; 93.8% in the test on HCT-15 colon; 101% in the test with SK-MEL-5 melanoma. In addition, the growth in the test with LOX IMVI melanoma is 83.4%; in the test on EKVX NSCLC, 63.7%; in the test on SN12C renal, 88.8%; with TK-10 renal it was 28.8%; with CCRF-CEM leukemia, 98.1%; in the test with SR leukemia it was 71.4%. Moreover, the growth is 81.1% with OVCAR-8 ovarian, -26.7% (active) in the test on IGROV1 ovarian, 91.4% in the test on MDA-MB-435 melanoma and 70.2% in the test on HCC-2998 colon.
Regarding `COc1ccc(C2SCC(=O)Nc3c2c(C)nn3-c2nc3ccc(C)cc3s2)cc1O` (centres undefined), the growth in the test with HOP-92 NSCLC is 28.9%; with NCI-H522 lung it was 1.68% (active); with COLO 205 colon, 35.1%; in the test with MALME-3M melanoma, 43.5%; in the test on HCT-15 colon, 23.9%; in the test with SNB-19 CNS it was 53.8%. Further, the growth in the test on SK-MEL-5 melanoma was 16.6%; in the test on LOX IMVI melanoma, 36.9%; in the test on TK-10 renal it was 71.6%; in the test on CCRF-CEM leukemia, 27.6%; in the test with MOLT-4 leukemia, 18.2%; in the test with SR leukemia, 9.81% (active). The growth with RPMI-8226 leukemia was 38.8%; in the test on OVCAR-8 ovarian, 50.7%; in the test on IGROV1 ovarian it was 52.7%; in the test with MDA-MB-435 melanoma it was -25.5% (active); in the test on HCC-2998 colon, 54.2%.
For `CCCCCCCCCCOc1ccc(C(=O)Oc2ccc(CSP3(=O)OCC4OC(n5ccc(=O)[nH]c5=O)C(F)C4OP(=O)(O)OCC4OC(n5cnc6c(N)ncnc65)C(F)C4O3)cc2)cc1` (centres undefined), the growth with HOP-92 NSCLC was 85.4%; in the test on NCI-H522 lung it was 71.1%; with MALME-3M melanoma it was 110%; in the test with HCT-15 colon, 105%; in the test with SNB-19 CNS, 103%; in the test on SK-MEL-5 melanoma, 111%. Moreover, the growth in the test with LOX IMVI melanoma was 85.3%; in the test on EKVX NSCLC, 111%; in the test with SN12C renal, 101%; in the test with TK-10 renal, 92%; with CCRF-CEM leukemia, 87.1%; in the test on MOLT-4 leukemia, 68.4%. In addition, the growth with SR leukemia is 25.4%; in the test with RPMI-8226 leukemia, 82.6%; with OVCAR-8 ovarian it was 104%; in the test on IGROV1 ovarian, 95.3%; with MDA-MB-435 melanoma, 105%; in the test with HCC-2998 colon it was 102%.
In the case of `CC(=O)[O][Hg][c]1ccccc1`, the growth in the test with HOP-92 NSCLC was -94.7% (active); in the test with NCI-H522 lung it was -32.8% (active); in the test on COLO 205 colon, -98.5% (active); in the test on MALME-3M melanoma it was -88% (active); with HCT-15 colon it was -65.5% (active); in the test on SK-MEL-5 melanoma it was -87.6% (active). Moreover, the growth was -88.2% (active) with LOX IMVI melanoma; -35.7% (active) with EKVX NSCLC; -90.5% (active) with SN12C renal; -94.7% (active) in the test with TK-10 renal; 0.0979% (active) with CCRF-CEM leukemia; -10.9% (active) with MOLT-4 leukemia. Moreover, the growth in the test on SR leukemia is -31.3% (active); in the test on RPMI-8226 leukemia it was 10.1%; in the test with IGROV1 ovarian it was -55.1% (active); in the test with MDA-MB-435 melanoma, -89.2% (active); in the test on HCC-2998 colon, -96.5% (active).
As to `CCOC(=O)/C(C#N)=C/c1ccc(N(CCCl)CCCl)cc1`, the growth with HOP-92 NSCLC was 67.6%; in the test on COLO 205 colon it was 112%; in the test with MALME-3M melanoma it was 99.7%; in the test with HCT-15 colon, 91.1%; with SNB-19 CNS, 106%; in the test on SK-MEL-5 melanoma it was 97.9%. Also, the growth was 92% with LOX IMVI melanoma; 72.4% in the test on SN12C renal; 91.4% in the test on TK-10 renal; 84.7% in the test with MOLT-4 leukemia; 30.3% in the test on SR leukemia; 88.4% in the test on RPMI-8226 leukemia. The growth was 71.6% in the test with OVCAR-8 ovarian, 48.4% with IGROV1 ovarian, 94.4% with MDA-MB-435 melanoma and 105% in the test with HCC-2998 colon.
Regarding `CC(=O)Nc1ccc(Cc2ccc(NC(C)=O)cc2)cc1`, the growth is 45.6% in the test with HOP-92 NSCLC; 104% in the test on NCI-H522 lung; 103% with MALME-3M melanoma; 107% in the test with HCT-15 colon; 104% with SK-MEL-5 melanoma; 99.8% in the test on LOX IMVI melanoma. For the same compound, the growth was 103% with EKVX NSCLC; 101% in the test with SN12C renal; 106% in the test on TK-10 renal; 101% in the test with CCRF-CEM leukemia; 76.3% in the test with MOLT-4 leukemia; 98.2% in the test with RPMI-8226 leukemia. For the same compound, the growth in the test with OVCAR-8 ovarian is 95.6%; in the test on MDA-MB-435 melanoma it was 106%; in the test with HCC-2998 colon, 116%.
For the compound `O=C(C(=O)N1CCCC1)c1cn(CCCCCn2cc(C(=O)C(=O)N3CCCC3)c3ccccc32)c2ccccc12`, the growth in the test with HOP-92 NSCLC is 37.2%; in the test with NCI-H522 lung it was 89.5%; with COLO 205 colon, 110%; in the test on MALME-3M melanoma, 109%; with HCT-15 colon it was 97.5%; in the test on SNB-19 CNS it was 93.5%. Also, the growth with SK-MEL-5 melanoma is 75.9%; with EKVX NSCLC, 75.5%; with SN12C renal, 82.3%; with TK-10 renal, 112%; in the test on CCRF-CEM leukemia it was -26.6% (active); in the test with SR leukemia, 67.7%. Further, the growth in the test with RPMI-8226 leukemia was 66.2%; in the test with IGROV1 ovarian, 98.8%; with MDA-MB-435 melanoma it was 87.6%; in the test with HCC-2998 colon, 103%.
